Only some compounds are listed: those with a hit (about 2.5% of all), similar ones and a draw of the others.
D2 PAM-1: positive allosteric modulators of human D2 dopamine receptor; P14416; HEK293 T-REx D2, calcium flux, EC20 dopamine potentiation; potentiation, % at 10 µM; 340,000 compounds, 0.34% hits; AID 485347;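 active = potentiation over 3 SD above the plate norm, cut at about 30% in these data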; note: 0% is about no effect
Target sequence (P14416 whole entry, looked up): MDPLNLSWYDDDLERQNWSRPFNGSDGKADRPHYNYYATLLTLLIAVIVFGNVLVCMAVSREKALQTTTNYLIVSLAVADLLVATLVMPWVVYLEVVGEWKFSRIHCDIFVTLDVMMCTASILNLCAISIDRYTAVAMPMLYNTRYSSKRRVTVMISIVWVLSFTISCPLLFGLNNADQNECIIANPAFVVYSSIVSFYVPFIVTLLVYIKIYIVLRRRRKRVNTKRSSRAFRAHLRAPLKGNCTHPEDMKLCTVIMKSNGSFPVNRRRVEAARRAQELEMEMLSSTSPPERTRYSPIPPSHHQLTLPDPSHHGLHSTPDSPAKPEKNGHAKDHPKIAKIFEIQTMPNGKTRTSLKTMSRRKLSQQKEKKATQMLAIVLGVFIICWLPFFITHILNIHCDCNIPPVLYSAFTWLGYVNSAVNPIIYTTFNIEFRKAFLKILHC
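Potentiation of an EC20 dopamine calcium response is measured in a force-coupled, tetracycline-inducible Hek293 Trex D2 line. Compound-only kinetic reads over 180 s flag agonists before dopamine addition.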
D2 ag-1: activates the human D2 dopamine receptor; P14416; HEK293 T-REx D2 cells, calcium flux agonist mode; activation, % at 2 µM; 340,000 compounds, 0.53% hits; AID 485358;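 active = activation over 3 SD above normal in the single-dose calcium agonist read, cut at about 30% in these data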; note: 0% is about no effect
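HEK293 Trex D2 cells, tetracycline-induced, o/n 30 C 5% CO2; no-wash Ca dye, RT 30–90 min; 10-cycle baseline, 23 nl cpd added, kinetic Ca read 180 s; agonist hits = positive Ca response.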
Apoferritin bind: candidate novel general anesthetic via apoferritin binding. P02791. apoferritin/1-aminoanthracene competitive binding, fluorescence. Potency, µM (doses to about 77.5 µM), without a hit: at the highest dose activity change, negative = displacement, most hits filed as inhibitors. 350,000 compounds, 0.074% hits. AID 485281; active = well fitted inhibition curve with a large enough effect; inconclusive = small, poorly fitted or top-dose-only effect; inactive = no such curve, though single readings can be large or run the other way; note: potency is the fitted concentration of half-maximal effect; % is set by controls: 0 for no effect and ±100 for the full control effect; nearly all actives have a fitted effect of over 20% in size
Target sequence (P02791 2-175 limits assumed): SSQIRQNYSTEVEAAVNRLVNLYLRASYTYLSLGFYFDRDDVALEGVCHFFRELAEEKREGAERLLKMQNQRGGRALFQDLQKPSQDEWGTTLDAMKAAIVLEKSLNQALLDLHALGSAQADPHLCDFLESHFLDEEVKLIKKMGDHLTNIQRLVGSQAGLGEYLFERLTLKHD
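10 uM apoferritin + 50% sat. 1-AMA, PBS; cpd 10 min RT; Ex380/Em535 endpoint; normalized to free probe vs complex; 4-param Hill fit; propofol titration as pos. ctrl.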
D2 ag-2: human D2 receptor agonism in beta-arrestin assay; DiscoveRx PathHunter D2 beta-arrestin, luminescence, 90 min; 100% = 57 uM dopamine signal; activation, % (no concentration beside the values); 360,000 compounds, 0.084% hits; in the data active = activation above about 40%; inconclusive = between about 15% and that limit
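Agonist mode: compounds alone added to overnight-plated D2 PathHunter cells for 90 min at 37 C, with 57 uM final dopamine (EC100) defining full response. Beta-arrestin recruitment detected by chemiluminescent reagent, read after 1 h at ambient temperature.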
D2 antag: antagonists of human D2 dopamine receptor; 340,000 compounds, 2% hits; HEK293 TREx D2 cells, calcium flux, dopamine EC80; inhibition, % at 10 µM; AID 485344; P14416; in the data active = inhibition above about 30%; inactive = below that, where a call was filed; note: 0% is about no effect
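Measurement of antagonist activity uses fluorescent calcium dye in inducible HEK293 T-REx D2 cells: 10 s baseline, compound addition with 180 s read, EC80 dopamine addition with a further 180 s read.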
D2 PAM-2: positive allosteric modulators of human D2 dopamine receptor; potentiation, % (concentration not given with the values); DiscoveRx D2 beta-arrestin cells, luminescence, 90 min; 100% = 57 uM dopamine signal; P14416; 360,000 compounds, 0.23% hits; in the data active = potentiation above about 50%; inconclusive = mostly about 30% to 49%
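PathHunter beta-arrestin assay in DiscoveRx D2 cells. Compounds were added with an EC20 of dopamine (50 nM final) for 90 min at 37 deg C. Luminescence was read 1 h after detection reagent, with 57 uM dopamine as the EC100 control.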
Active calls of the source: *; ? = inconclusive; . = no result shown.

SMILES | D2 PAM-1 | D2 ag-1 | Apoferritin bind | D2 ag-2 | D2 antag | D2 PAM-2
Fc1ccc(Nc2nc3ccccc3s2)cc1 | -5.1 | 1.4 | -16.6% | 2.9 | 32.8* | -36.0
COc1cc(CNc2ccc3[nH]c(=O)[nH]c3c2)ccc1OCc1ccccc1F | 10.7 | 0.5 | ? | 10.3 | -15.9 | 6.8
c1ccc(CNc2cnccn2)cc1 | 40.8* | -0.5 | 5.0% | 0.8 | 10.9 | -3.0
CCOc1nc(C)ccc1-c1noc(-c2ccco2)n1 | 34.9* | -0.4 | -4.5% | -1.5 | -12.8 | -9.7
N#Cc1cccc(NC(=O)COC(=O)CCc2ccc(S(=O)(=O)N3CCOCC3)cc2)c1 | 5.7 | -0.1 | . | -2.8 | 34.4* | 3.5
Cc1ccc(Nc2nc3ccccc3s2)cc1 | -1.3 | -0.5 | -22.5% | 1.0 | -16.7 | -13.3
CC(=O)Nc1ccc(NC(=O)CSc2ncnn2-c2ccccc2)cc1 | 31.0* | 0.3 | -11.1% | -2.5 | 15.3 | 4.6
Cc1cc(NC(=O)c2ccccc2)ncc1NC(=O)c1cccs1 | 1.2 | -0.9 | -15.7% | 2.4 | 36.4* | -2.7
COc1cc(OC)c(OC)cc1CN1CCN(c2ccccc2OC)CC1 | -15.0 | -0.2 | 4.4% | 0.7 | 70.1* | -21.1
COc1ccc(CC(C)N2CCN(Cc3ccccc3)CC2)cc1OC (configuration not stated) | -18.7 | 21.9 | -5.0% | 6.6 | 27.7 | -23.0
CC(=NCCCn1ccnc1)C1=C(O)c2ccccc2C1=O | 6.4 | 0.3 | -12.2% | 1.0 | -29.3 | -10.5
CCOC(=O)c1c(CN2CCCCC2)n(C)c2cc(Br)c(O)c(CN(C)C)c12 | -32.9 | 0.4 | -6.9% | -5.3 | 60.5* | -5.9
CCCC(=O)Nc1ccc(N2CCCCC2)cc1 | -9.3 | -0.8 | -9.1% | -3.1 | 6.0 | -2.9
COc1cc(C(C(=O)NC2CCCC2)N(C(=O)c2snc(C(N)=O)c2N)C2CCCC2)cc(OC)c1OC (configuration not stated) | -1.1 | -0.6 | -9.9% | 5.8 | 31.6* | 5.1
CC(C)(C)NC(=O)C(c1ccco1)N(C(=O)c1csnn1)c1ccccc1 (configuration not stated) | 36.2* | -1.0 | -12.6% | -2.2 | -0.1 | -7.4
CC(C)(C)c1csc(NC(=O)c2ccc(Br)o2)n1 | 2.5 | 0.3 | ? | 0.0 | -17.8 | -12.1
CCc1nn(C(CC)C(=O)NCCCN2CC(C)CC(C)C2)c(=O)c2cc3oc(C)cc3n12 (configuration not stated) | -32.7 | -0.3 | -1.8% | -3.9 | 63.7* | -35.0
CCOC(=O)C(=O)NCC(c1cccnc1)N1CCN(c2ccccc2)CC1 (configuration not stated) | -10.5 | -0.6 | 3.3% | . | . | .
O=C(COc1cccnc1[N+](=O)[O-])Nc1ccc(F)cc1 | . | . | . | -0.8 | . | -1.3
Cc1cc2c(cc1S(=O)(=O)N1CCN(c3cccc(C)c3C)CC1)OCC(=O)N2 | -2.8 | 1.3 | ? | 1.0 | 50.0* | 1.1
N/C(=N\OC(=O)c1ccccc1[N+](=O)[O-])c1cccnc1 | -2.4 | 0.7 | -5.9% | ? | -4.7 | 108.2*
CCOC(=O)c1ccc(CN(Cc2ccc(C)cc2)S(=O)(=O)c2ccc(NC(C)=O)cc2)cc1 | -14.7 | 0.9 | -8.4% | . | . | .
CC(C)CN(C(=O)Cn1nnc(-c2ccc(Cl)cc2)n1)C1CCS(=O)(=O)C1 (configuration not stated) | . | . | . | -4.6 | . | -15.7
CCc1cc(=O)oc2c(CN3CCCC3)c(O)c(Cl)cc12 | 5.1 | 0.5 | 516.5% | -1.1 | 1.1 | -9.9
O=C(N/N=C/c1cccc(Br)c1)c1ccc(Br)cc1 | -20.1 | -1.9 | -16.4% | -0.9 | 49.9* | -14.3
SMILES | D2 PAM-1 | D2 ag-1 | Apoferritin bind | D2 ag-2 | D2 antag | D2 PAM-2
COc1ccccc1NC(=S)NNC(=O)c1nn(C)c(C)c1Cl | -20.0 | 0.3 | -7.6% | -3.5 | 82.2* | -16.0
COc1ccc(CC2(CO)CCN(C(C)COc3ccccc3)CC2)cc1 (configuration not stated) | . | . | -21.5% | 48.8* | . | 25.4
CCNc1nc(CSc2ccccc2)nc2sc(C)c(C)c12 | 0.0 | -1.3 | -8.1% | 1.8 | 39.3* | -16.9
Cc1cc(OC(C)C)c2c(-c3ccccc3)cc(=O)oc2c1 | -1.2 | -2.6 | 17.8µM* | -0.7 | -10.8 | -5.3
COc1ccccc1N1CCN(CC(O)COCc2cccs2)CC1 (configuration not stated) | -32.9 | 1.8 | 2.7% | -1.3 | 80.7* | -10.3
O=c1onc(-c2ccccc2Cl)n1-c1ccccc1Cl | . | . | . | 40.5* | . | 58.2*
CCOC(=O)c1sc2nc(CSc3ccccc3)nc(N3CCC(C(N)=O)CC3)c2c1C | 12.3 | -0.1 | ? | 1.8 | -7.4 | -1.6
Cn1nc(C(=O)N2CCc3ccccc32)c2ccccc2c1=O | 4.7 | -0.7 | -9.3% | -8.0 | 3.3 | -8.1
CCOc1ccc(NC(=O)Cn2nnc(C(=O)NCCc3ccc(OC)c(OC)c3)c2N)cc1 | 6.3 | -0.6 | -23.5% | -2.3 | 4.8 | 18.2
O=[N+]([O-])c1ccccc1S(=O)(=O)NCCC1=CCCCC1 | -3.9 | 0.0 | 10µM* | 1.7 | 9.9 | -2.3
CC(NC(=O)Cn1cc2c(n1)CCCCC2)c1ccccc1 (configuration not stated) | 0.9 | -0.3 | 2.2% | -2.5 | 35.3* | -0.1
CCCc1cc(C(N)=O)c(NC(=O)c2ccoc2C)s1 | . | 1.7 | -19.9% | -5.1 | 30.9* | -10.5
CN(C1CCCC1)C1CCN(C(=O)CNC(=O)/C=C/c2cccc(C(F)(F)F)c2)CC1 | . | -0.2 | -17.4% | 0.0 | 13.2 | -3.4
CCc1cccc(C)c1NC(=O)CSc1nnc(C)o1 | 37.3* | 0.7 | -1.9% | -0.1 | 0.2 | 6.1
CCOC(=O)c1nccnc1C(=O)Nc1cccc(C(F)(F)F)c1 | -16.1 | -0.6 | -2.4% | -0.4 | 31.9* | -10.2
COc1ccc(C(C(=O)NCC2CCCO2)N(C(=O)CNC(=O)c2ccco2)c2ccc(C)c(C)c2)cc1OC (configuration not stated) | -9.9 | -0.2 | -10.0% | -3.0 | 12.0 | -6.3
